Laboratory results published in ChEMBL document CHEMBL3988442, “University of Dundee, Small-Polar-MMV Screening Library” (2021).

Target: T1, Methionyl-tRNA synthetase, putative (Leishmania donovani (strain BPK282A1)) (UniProt E9BF75)
T1 sequence (whole entry): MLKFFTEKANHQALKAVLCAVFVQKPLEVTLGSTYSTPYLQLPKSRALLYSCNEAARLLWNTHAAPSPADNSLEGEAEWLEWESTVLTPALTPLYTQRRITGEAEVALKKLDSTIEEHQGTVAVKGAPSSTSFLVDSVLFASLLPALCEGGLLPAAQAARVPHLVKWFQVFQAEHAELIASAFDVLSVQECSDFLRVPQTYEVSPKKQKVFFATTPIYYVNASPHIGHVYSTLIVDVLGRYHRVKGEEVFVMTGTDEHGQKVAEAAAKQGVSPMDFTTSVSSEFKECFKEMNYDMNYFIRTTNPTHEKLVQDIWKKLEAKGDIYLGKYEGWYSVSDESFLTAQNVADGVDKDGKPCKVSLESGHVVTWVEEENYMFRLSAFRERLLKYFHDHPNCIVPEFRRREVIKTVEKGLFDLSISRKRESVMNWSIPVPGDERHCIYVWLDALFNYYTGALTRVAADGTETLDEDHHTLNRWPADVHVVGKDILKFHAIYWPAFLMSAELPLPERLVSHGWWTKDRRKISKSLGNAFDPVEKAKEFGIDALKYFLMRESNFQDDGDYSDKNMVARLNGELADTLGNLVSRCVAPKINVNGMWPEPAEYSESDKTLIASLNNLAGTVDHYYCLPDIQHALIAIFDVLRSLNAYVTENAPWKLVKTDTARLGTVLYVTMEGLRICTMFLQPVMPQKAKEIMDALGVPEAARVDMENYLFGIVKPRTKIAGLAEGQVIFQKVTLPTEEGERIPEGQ
Test: Leishmania donovani Methionine tRNA synthetase (LdMetRS):v7. Dose response assay
Format: functional
Set-up: conc 80 nM, time 150 minutes

Compound `COc1ccc(Oc2nccc3occc23)cc1CN1CCCC1` has a PXC50 (BOTTOM 5.268776127, HILLSLOPE 1.354854137, MAX_EFFECT 57.61821366, TOP 100.0) of 4.06, a PXC50 (BOTTOM -7.168939731, HILLSLOPE 0.901042745, MAX_EFFECT 51.70068027, TOP 100.0) of 4.08 and a PXC50 (BOTTOM -7.793188509, HILLSLOPE 1.286586052, MAX_EFFECT 52.89855072, TOP 100.0) of 4.09.
For `Cn1ncc2c(Nc3ccc(F)c(F)c3)nc(NCCO)nc21`, the PXC50 (MAX_EFFECT 4.750593824) was under 4, the PXC50 (MAX_EFFECT 5.660377358) was under 4 and the PXC50 (MAX_EFFECT 14.59227468) was under 4.
Compound `Cc1cc(C)n(-c2nc(N3CCCC(O)C3)c3c4c(sc3n2)CCCC4)n1` (configuration not stated) has a PXC50 (MAX_EFFECT 1.492537313) of under 4, a PXC50 (MAX_EFFECT 6.004140787) of under 4 and a PXC50 (MAX_EFFECT 6.832298137) of under 4. It also gave a PXC50 (MAX_EFFECT 7.036247335) of under 4.
Compound `Cc1cnn(CC2CN(Cc3nc(C)c4ccccc4n3)CCO2)c1` (configuration not stated) has a PXC50 (MAX_EFFECT 29.53020134) of under 4, a PXC50 (MAX_EFFECT 39.58333333) of under 4 and a PXC50 (MAX_EFFECT 44.19410745) of under 4.
In the case of `Cn1ncc2c(NCC3CC3)nc(Nc3ccc(F)c(F)c3)nc21`, the PXC50 (BOTTOM 0.0, HILLSLOPE 1.193695984, MAX_EFFECT 69.21119593, TOP 72.54722957) is reported as 5.02, the PXC50 (BOTTOM -3.303876123, HILLSLOPE 0.978123659, MAX_EFFECT 83.23699422, TOP 90.5971187) is reported as 5.12 and the PXC50 (BOTTOM -7.642255371, HILLSLOPE 0.84165704, MAX_EFFECT 66.22807018, TOP 86.93864885) is reported as 4.93.
`Cn1ncc2c(NCCO)nc(NCCS(C)(=O)=O)nc21` was tested, and the PXC50 (MAX_EFFECT 5.936073059) was under 4, the PXC50 (MAX_EFFECT 10.75471698) was under 4 and the PXC50 (MAX_EFFECT 32.3699422) was under 4.
`Cc1nccn1CCCn1cncc1-c1ccc2c(c1)CCC(C)N2C` (configuration not stated) was tested, and the PXC50 (BOTTOM 4.710746105, HILLSLOPE 1.396694103, MAX_EFFECT 77.77777778, TOP 100.0) was 4.36, the PXC50 (BOTTOM 4.776972445, HILLSLOPE 4.284267496, MAX_EFFECT 55.70469799, TOP 54.26344413) was 4.56 and the PXC50 (BOTTOM 5.773645077, HILLSLOPE 1.775302265, MAX_EFFECT 72.6169844, TOP 100.0) was 4.22. The PXC50 (MAX_EFFECT 2.857142857) was under 4 and the PXC50 (MAX_EFFECT 4.347826087) was under 4.
`CC(C)c1ccc(CS(=O)(=O)Cc2nc(N)nc(N(C)C)n2)cc1` was tested, and the PXC50 (MAX_EFFECT 8.163265306) was under 4, the PXC50 (MAX_EFFECT 10.86956522) was under 4 and the PXC50 (MAX_EFFECT 13.83537653) was under 4.
Work on `Cc1noc(CCNc2nc(Nc3ccc(F)c(F)c3)nc3c2cnn3C)n1` yielded a PXC50 (BOTTOM 2.244251311, HILLSLOPE 1.0049242, MAX_EFFECT 73.69439072, TOP 84.09605428) of 4.84, a PXC50 (BOTTOM 5.127321336, HILLSLOPE 1.112866852, MAX_EFFECT 63.09012876, TOP 72.94792798) of 4.77 and a PXC50 (BOTTOM 6.005431852, HILLSLOPE 0.908019528, MAX_EFFECT 65.55819477, TOP 83.02457631) of 4.61.
Work on `c1ccc(CNc2ncc(CN3CCCN4CCC[C@H]4C3)cn2)cc1` yielded a PXC50 (BOTTOM -0.610075864, HILLSLOPE 1.031656218, MAX_EFFECT 61.9047619, TOP 100.0) of 4.18, a PXC50 (BOTTOM -1.183822823, HILLSLOPE 1.053099151, MAX_EFFECT 65.67425569, TOP 100.0) of 4.24 and a PXC50 (MAX_EFFECT 60.86956522) of under 4.
With `COC(=O)CNc1nc(Nc2ccc(F)c(F)c2)nc2c1cnn2C` the PXC50 (BOTTOM 3.451309233, HILLSLOPE 1.311155922, MAX_EFFECT 92.63657957, TOP 92.51088835) was 5.87, the PXC50 (BOTTOM -7.309973035, HILLSLOPE 0.885022203, MAX_EFFECT 95.56840077, TOP 99.22229829) was 5.83 and the PXC50 (BOTTOM -8.727655422, HILLSLOPE 0.982384922, MAX_EFFECT 94.42060086, TOP 95.2064332) was 5.96.
In the case of `Cn1ncc2c(NCCO)nc(Nc3ccccc3)nc21`, the PXC50 (MAX_EFFECT 42.26415094) is reported as under 4, the PXC50 (MAX_EFFECT 47.32824427) is reported as under 4 and the PXC50 (MAX_EFFECT 49.56140351) is reported as under 4.
In the case of `Cc1ccc(CSc2nc(N)cc(NCC(=O)N3CCNCC3)n2)cc1`, the PXC50 (BOTTOM -2.199449509, HILLSLOPE 1.075485519, MAX_EFFECT 68.11594203, TOP 100.0) is reported as 4.29, the PXC50 (BOTTOM -2.347869122, HILLSLOPE 1.011463002, MAX_EFFECT 66.66666667, TOP 100.0) is reported as 4.27 and the PXC50 (BOTTOM -6.039839519, HILLSLOPE 1.064095709, MAX_EFFECT 59.36952715, TOP 57.65563111) is reported as 4.81.
